Records with an inconclusive call do not appear. Active and inactive are the calls of the source. Calls follow the shape of the dose curve; as a rule, active = well fitted curve in the direction sought with a large enough effect; inconclusive = small, poorly fitted or top-dose-only effect, or another doubt; inactive = no such curve, though single readings can be large; an effect the other way counts as inactive or inconclusive.
Experiments:
[1] = Quantitative High-Throughput drug screen in 47 multiple myeloma cell lines against the NCATS MIPE library collection: FR4_PLB cell viability assay (AID 1918924; also: nearly all actives have a fitted effect of over 35% in size; also: potency is read from the fitted curve at half-maximal effect); details: FR4_PLB myeloma cells viability, CellTiter-Glo ATP, 48 h; series mostly up to 45.8 µM
Summary of the method: (§1)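 We plated 500 myeloma cells per well, pinned in MIPE 4.0 compounds, and incubated for 48 hours at 37C. ATP was then quantified with CellTiter-Glo, with DMSO and media-only wells defining 100% and 0%.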

[2] = Quantitative High-Throughput drug screen in 47 multiple myeloma cell lines against the NCATS MIPE library collection: Delta47_JCRB cell viability assay (AID 1918925; also: nearly all actives have a fitted effect of over 45% in size; also: potency is read from the fitted curve at half-maximal effect); details: Delta47 myeloma viability, CellTiter-Glo ATP, 48 h; series mostly up to 45.8 µM
Summary of the method: (§2)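 Steps: seed 500 cells per well; pin-transfer MIPE 4.0 library; incubate 48 h at 37C, 5% CO2, humidified; add CellTiter-Glo, 5 min room temperature; read luminescence.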

[3] = Quantitative High-Throughput drug screen in 47 multiple myeloma cell lines against the NCATS MIPE library collection: EJM_DSMZ cell viability assay (AID 1918926; also: nearly all actives have a fitted effect of over 30% in size; also: potency is read from the fitted curve at half-maximal effect); details: EJM myeloma cell viability, CellTiter-Glo ATP, 48 h; series mostly up to 45.8 µM
Summary of the method: as §2

[4] = Quantitative High-Throughput drug screen in 47 multiple myeloma cell lines against the NCATS MIPE library collection: AMO1_DSMZ cell viability assay (AID 1918927; also: nearly all actives have a fitted effect of over 30% in size; also: potency is read from the fitted curve at half-maximal effect); details: AMO1 myeloma cells viability, CellTiter-Glo ATP luminescence, 48 h; series mostly up to 45.8 µM
Summary of the method: as §2

[5] = Quantitative High-Throughput drug screen in 47 multiple myeloma cell lines against the NCATS MIPE library collection: Karpas620_DSMZ cell viability assay (AID 1918959); details: Karpas620 myeloma viability, CellTiter-Glo ATP luminescence, 48 h; series mostly up to 45.8 µM; also: nearly all actives have a fitted effect of over 30% in size; also: potency is read from the fitted curve at half-maximal effect
Summary of the method: as §1

[6] = Quantitative High-Throughput drug screen in 47 multiple myeloma cell lines against the NCATS MIPE library collection: KHM11_PLB cell viability assay (AID 1918962); details: KHM11 myeloma cell viability, CellTiter-Glo ATP luminescence, 48 h; series mostly up to 45.8 µM; also: nearly all actives have a fitted effect of over 35% in size; also: potency is read from the fitted curve at half-maximal effect
Summary of the method: as §1

[7] = Quantitative High-Throughput drug screen in 47 multiple myeloma cell lines against the NCATS MIPE library collection: JIM3_ECACC cell viability assay (AID 1918963; also: nearly all actives have a fitted effect of over 35% in size; also: potency is read from the fitted curve at half-maximal effect); details: JIM3 myeloma viability, CellTiter-Glo ATP, 48 h; series mostly up to 45.8 µM
Summary of the method: as §1

[8] = Quantitative High-Throughput drug screen in 47 multiple myeloma cell lines against the NCATS MIPE library collection: JIM1_ECACC cell viability assay (AID 1918964; also: potency is read from the fitted curve at half-maximal effect); details: JIM1 myeloma viability, CellTiter-Glo ATP luminescence, 48 h; series mostly up to 45.8 µM
Summary of the method: as §2

[9] = Quantitative High-Throughput drug screen in 47 multiple myeloma cell lines against the NCATS MIPE library collection: ARD_JJKsccE7 cell viability assay (AID 1918929; also: potency is read from the fitted curve at half-maximal effect); details: ARD myeloma cell line viability, CellTiter-Glo, 48 h; series mostly up to 45.8 µM
Summary of the method: as §2

[10] = Quantitative High-Throughput drug screen in 47 multiple myeloma cell lines against the NCATS MIPE library collection: KMM1_JCRB cell viability assay (AID 1918960); details: KMM1 myeloma viability, CellTiter-Glo ATP luminescence, 48 h; series mostly up to 45.8 µM; also: nearly all actives have a fitted effect of over 30% in size; also: potency is read from the fitted curve at half-maximal effect
Summary of the method: (§3)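 Cell viability inhibition in this qHTS is measured via ATP content (CellTiter-Glo) after 48 h drug exposure at 37 °C. Wells hold 500 cells; DMSO-treated wells define 100% and medium-only wells 0%.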

[11] = target: Glutathione peroxidase 1 (Homo sapiens) (UniProt P07203); assay: Primary qHTS Assay for Inhibitors of Recombinant Selenoprotein Glutathione Peroxidase 1 (GPX1) (AID 1845191); details: recombinant GPX1, GR-coupled NADPH fluorescence, 15 min; series mostly up to 48.8 µM; also: nearly all actives have a fitted effect of over 65% in size
Chain of Glutathione peroxidase 1 (Homo sapiens) (P07203 whole entry, looked up): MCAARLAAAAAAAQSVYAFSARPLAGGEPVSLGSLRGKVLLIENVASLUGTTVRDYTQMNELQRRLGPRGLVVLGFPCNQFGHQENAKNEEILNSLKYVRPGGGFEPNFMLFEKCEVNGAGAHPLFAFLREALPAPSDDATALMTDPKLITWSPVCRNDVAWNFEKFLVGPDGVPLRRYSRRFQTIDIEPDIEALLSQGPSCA
Summary of the method: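 GR-coupled readout: NADPH consumption tracked by fluorescence, ex 340/em 450 nm, at t=0 and after 15 min at RT. Final mix 10 nM GPX1, 1 mM GSH, 0.5 mM CHP, 0.5 mM NADPH, 100 nM GR, 0.01% BSA, following 30 min enzyme–compound preincubation.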

[12] = Quantitative High-Throughput drug screen in 47 multiple myeloma cell lines against the NCATS MIPE library collection: ARP1_JJKsccF8 cell viability assay (AID 1918928; also: nearly all actives have a fitted effect of over 40% in size; also: potency is read from the fitted curve at half-maximal effect); details: ARP1 myeloma cells viability, CellTiter-Glo ATP, 48 h; series mostly up to 45.8 µM
Summary of the method: as §3

[13] = Quantitative High-Throughput drug screen in 47 multiple myeloma cell lines against the NCATS MIPE library collection: INA6_PLB cell viability assay (AID 1918965; also: nearly all actives have a fitted effect of over 55% in size; also: potency is read from the fitted curve at half-maximal effect); details: INA6 myeloma viability, CellTiter-Glo ATP luminescence, 48 h; series mostly up to 45.8 µM
Summary of the method: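 Viability readout: CellTiter-Glo luminescence following 5 min room-temperature incubation with reagent. Prior exposure: 48 h, 37C, humidified 5% CO2, 500 cells per well.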

[14] = Quantitative High-Throughput drug screen in 47 multiple myeloma cell lines against the NCATS MIPE library collection: JJN3_DSMZ cell viability assay (AID 1918966; also: nearly all actives have a fitted effect of over 50% in size; also: potency is read from the fitted curve at half-maximal effect); details: JJN3 myeloma cells viability, CellTiter-Glo ATP, 48 h; series mostly up to 45.8 µM
Summary of the method: as §2

[15] = target: Luciferin 4-monooxygenase (Photinus pyralis) (UniProt P08659); assay: Primary firefly luciferase (FLuc) qHTS assay for identification of artifact compounds. (AID 1845220); details: purified firefly luciferase, luminescence, 5 min; series mostly up to 54.1 µM; also: nearly all actives have a fitted effect of over 60% in size
Summary of the method: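 D-luciferin and ATP (10 uM each, final) in Tris acetate buffer pH 7.6 were incubated with compounds for 15 min at room temperature. The reaction was started with 10 nM Photinus pyralis luciferase and luminescence read after 5 min. Percent inhibition was fitted to a 4-parameter Hill equation.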

[16] = test system: Nanoluciferase (engineered Oplophorus gracilirostris luciferase); assay: Primary Nanoluciferase (NLuc) qHTS assay for identification of artifact compounds. (AID 1845222); details: NLuc-conditioned medium, Nano-Glo luminescence, 5 min; series mostly up to 54.1 µM
Summary of the method: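 Diluted conditioned medium from NLuc-expressing S16 cells treated with compounds for 15 min at room temperature, then Nano-Glo substrate added; luminescence read after 5 min. Percent inhibition versus no-enzyme and DMSO controls fitted to 4-parameter Hill equation.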

[17] = Primary redox qHTS assay for identification of artifact compounds. (AID 1845223); details: Amplex Red/HRP redox cycling with DTT, fluorescence; series mostly up to 53.8 µM
Summary of the method: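 Redox-cycling detection via DTT (250 uM final) oxidation coupled to Amplex Red (25 uM)/HRP (250 mU/mL) in HBSS. 15 min preincubation plus 30 min after DTT, room temperature. Ex/Em 525/598 nm; 4-parameter Hill fit against DMSO and 10 uM DA3003.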

[18] = Primary fluorescence-based thiol-reactive (MSTI) qHTS assay for identification of artifact compounds. (AID 1845221); details: MSTI thiol-reactivity probe, 1 h; series mostly up to 53.8 µM; also: nearly all actives have a fitted effect of over 65% in size; also: potency is read from the fitted curve at half-maximal effect
Summary of the method: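 qHTS titration of compound; 4 uM MSTI, PBS pH 7.4, 2% DMSO; 1 h RT, dark; fluorescence 525/598 nm; normalized to Acetyl-MSTI and MSTI; 4-parameter Hill fit.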

Measured: Potency

COC1=CC(C)=C[C@@H](C)[C@@H](O)[C@@H](C)CC(C)=CC=C[C@H](OC)[C@H]([C@@H](C)[C@@H](O)[C@H](C)[C@@]2(O)C[C@@H](O)[C@H](C)[C@@H](C(C)C)O2)OC1=O
active: [1] 4.2 nM | [2] 18.7 nM | [3] 18700 nM | [4] 1 nM | [5] 14800 nM | [6] 1 nM | [7] 5.3 nM | [8] 1 nM

C[C@]12CCC(=O)C(O)=C1CC[C@@H]1[C@H]3CCC(=O)[C@@]3(C)CC[C@@H]12
inactive: [1] | [2] | [3] | [4] | [9] | [5] | [10] | [6] | [7]

O=c1[nH]c2ccccc2n1C1CCN(Cc2ccc(-c3[nH]c4cc5ncnc5cc4nc3-c3ccccc3)cc2)CC1
inactive: [11] | [6]
active: [1] 23500 nM | [2] 1870 nM | [3] 20900 nM | [12] 14800 nM | [9] 18700 nM | [7] 5900 nM | [8] 4690 nM | [13] 1480 nM | [14] 29600 nM

CCc1c(C(=O)C(N)=O)c2c(OCC(=O)O)cccc2n1Cc1ccccc1
not listed: [6] | [10] | [12] | [18]
inactive: all other assays above

CCOC(=O)Nc1ccc(NCc2ccc(F)cc2)cc1N
active: [18] 1190 nM | [2] 7430 nM | [10] 6620 nM
inactive: [15] | [16] | [17] | [1] | [3] | [4] | [12] | [7]

CCOC(=O)c1cncn1[C@H](C)c1ccccc1
inactive: [1] | [2] | [3] | [4] | [6] | [7] | [8] | [13]

CC(=Cc1csc(C)n1)[C@@H]1C[C@H]2O[C@]2(C)CCC[C@H](C)[C@@H](O)[C@@H](C)C(=O)C(C)(C)[C@@H](O)CC(=O)O1
active: [4] 1 nM
inactive: [1] | [2] | [3] | [12] | [9] | [6] | [7] | [13] | [14]

CC1=C(O)C(=O)C=C2C1=CC=C1[C@@]2(C)CC[C@@]2(C)[C@@H]3C[C@](C)(C(=O)O)CC[C@]3(C)CC[C@]12C
active: [1] 743 nM | [2] 833 nM | [3] 743 nM | [4] 526 nM | [12] 743 nM | [9] 1050 nM | [5] 1050 nM | [6] 743 nM | [7] 662 nM | [8] 743 nM | [13] 743 nM | [14] 743 nM
inactive: [11]

CCCCCC[C@H]1C(=O)O[C@H](C)[C@H](NC(=O)c2cccc(NC=O)c2O)C(=O)O[C@@H](C)[C@@H]1OC(=O)CC(C)C
active: [1] 66.2 nM | [2] 52.6 nM | [4] 235 nM | [12] 41.8 nM | [9] 372 nM | [5] 935 nM | [6] 105 nM | [7] 46.9 nM | [8] 372 nM | [13] 83.3 nM | [14] 296 nM
inactive: [11]

CC(=Cc1csc(C)n1)[C@@H]1C[C@H]2O[C@@H]2CCC[C@H](C)[C@@H](O)[C@@H](C)C(=O)C(C)(C)[C@@H](O)CC(=O)O1
active: [4] 1 nM | [9] 1 nM | [10] 1 nM | [8] 1 nM | [14] 264 nM
inactive: [1] | [2] | [3] | [12] | [7] | [13]

CC(=O)OCC1=C(C(=O)O)N2C(=O)[C@@H](N)[C@@H]2SC1
inactive: [1] | [2] | [3] | [12] | [6] | [7]
active: [4] 23500 nM | [5] 10500 nM

Cc1c(C(=O)Nc2cccc(C(F)(F)F)c2)cc(-c2ccccc2)n1CCCN1CCOCC1
inactive: [11] | [15] | [18] | [16] | [17]
active: [1] 23500 nM | [2] 16600 nM | [3] 18700 nM | [4] 8330 nM | [12] 20900 nM | [9] 5900 nM | [5] 16600 nM | [10] 14800 nM | [7] 20900 nM | [8] 6620 nM | [13] 16600 nM | [14] 16600 nM

CCOC(=O)c1c(C(C#N)=CN)c2ccc(Cl)c(Cl)c2n1C
inactive: [11] | [1] | [2] | [3] | [4] | [12] | [5] | [6] | [7]

O=S(=O)(F)Cc1ccccc1
active: [2] 2960 nM | [6] 9350 nM | [13] 1180 nM
not listed: [7] | [8] | [15] | [16] | [17] | [18]
inactive: all other assays above

From PubChem BioAssay (NCATS)
